Results on eight compounds are retold here after PubChem BioAssay (NCI).

This experiment is described as follows: NCI Yeast Anticancer Drug Screen. Data for the wt1 strain (AID 149).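 Further: 0% = growth of vehicle-treated wt1 cultures.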 The following applies: S. cerevisiae wt1 strain (SPY 50644) growth inhibition, active compounds read high. How it is done:
Growth inhibition of yeast strains with defined genetic alterations is measured as a screen for potential anti-cancer activity. Selected strains with alterations in DNA damage repair or cell cycle control were exposed to compounds and growth inhibition was measured relative to vehicle treated controls. The strain used in this assay is wt1

The panel holds about 79,000 compounds, 15% with a hit somewhere; the sample as a whole holds those more often. Unmarked numbers belong to inactive results. The source made the active and inactive calls. No stated cut-off is given here; in the data, active means growth inhibition above about 70%; inactive means the rest.

Consider `CCNc1ccc2c(c1)C(=O)N(OS(C)(=O)=O)C2=O`, for which the growth inhibition is 1% (at 1.2 µM); 5% (at 3.7 µM); 4% (at 11.0 µM); 10% (at 33.0 µM); 31% (at 100.0 µM).
Consider `O=S(=O)(c1cc(Cl)ccc1O)c1cc(Cl)ccc1O`, for which the growth inhibition is 1% (at 1.2 µM); 89% (active) (at 3.7 µM); 99% (active) (at 11.0 µM); 99% (active) (at 33.0 µM); 99% (active) (at 100.0 µM).
On to `Nc1nc(N)c2c(n1)CCC(S(=O)(=O)c1ccc3ccccc3c1)C2` (stereo not given), for which the growth inhibition is -2% (at 1.2 µM); 14% (at 3.7 µM); 12% (at 11.0 µM); 19% (at 33.0 µM); 15% (at 100.0 µM).
For `Cc1ccc(S(=O)(=O)N(C)c2ccc(Cl)cc2C2=NCCc3ccccc32)cc1`, in that order: -2%, -19%, -12%, -6% and 95% (active).
With `CN(CC(=O)O)c1ccc(/C=C/c2ccnc3ccccc23)cc1`, the growth inhibition reads like this: (at 1.2 µM) -2%; (at 3.7 µM) -3%; (at 11.0 µM) -4%; (at 33.0 µM) -8%; (at 100.0 µM) -6%.
For `COC(=O)c1cccc(C)c1C(=O)c1c(C)cc(C)cc1C`, in that order: 0%, 1%, -2%, 5% and 53%.
For `C=C(C)[C@@H]1CCc2c(O)c(O)c(=O)cc(C)c2C1`, in that order: 7%, 25%, 37%, 58% and 99% (active).
Taken in the same sequence, the figures for `CO[C@@]12[C@H](COC(N)=O)C3=C(C(=O)C(C)=C(N)C3=O)N1C[C@@H]1N[C@@H]12` were 1%, 2%, 9%, 30% and 62%.
